Source: the supplement of paper PMC12669032
A number with no mark means an inactive call.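 Rule for the calls: active = AUC reduced over 20% with Padj below 0.05 in at least 2 of 3 replicates; inactive = otherwise.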

tested on: Bacteroides uniformis; assay: growth AUC relative to DMSO control (median of replicates) (fraction); higher = more growth (less inhibition), active = hit call of the paper; details: 20 µM; 24 h
Outline: (§1)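 Starting at OD600 0.05, gut bacterial monocultures in mGAM were grown anaerobically at 37 °C with 20 µM compound (1% DMSO) under pierced gas-permeable seals. OD600 was read every hour for 24 h, and the lowest OD of each curve was set to 0. Area under the growth curve was normalised to the plate median of solvent-only wells, or to row and column medians on the industrial chemical plate, and the median of three biological replicates grown on separate days is given.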

SMILES	growth AUC
BrCCBr	1
O=C(O)c1ccc(Cl)nc1	1.04
N#CCNC(=O)c1cnccc1C(F)(F)F	0.99
O=C1c2ccccc2C(=O)N1SC(Cl)(Cl)Cl	1.05
CCC(CC)Nc1c([N+](=O)[O-])cc(C)c(C)c1[N+](=O)[O-]	0.954
COc1ccc(/C(=C/C(=O)N2CCOCC2)c2ccc(Cl)cc2)cc1OC	0.954
CON(C)C(=O)Nc1ccc(Br)c(Cl)c1	0.944
COP(=S)(NC(C)C)Oc1ccc(C)cc1[N+](=O)[O-] (stereo not drawn)	0.956
CCCCc1c(C)nc(N(C)C)[nH]c1=O	0.982
CCCSP(=S)(OCC)Oc1ccc(Cl)cc1Cl (stereo not drawn)	1.01
O=S1(=O)OCC2C(CO1)C1(Cl)C(Cl)=C(Cl)C2(Cl)C1(Cl)Cl (stereo not drawn)	0.914
Oc1ccc(-c2ccccc2)cc1	0.957
CC(C)(C)c1ccc(CSc2cnn(C(C)(C)C)c(=O)c2Cl)cc1	0.986
CCOc1ccc(C(C)(C)COCc2cccc(Oc3ccccc3)c2)cc1	1.05
CNC(=O)Oc1cccc2c1OC(C)(C)C2=O	1.05
CCOC(=O)N(C)C(=O)CSP(=S)(OCC)OCC	0.991
Nc1c(Cl)cc([N+](=O)[O-])cc1Cl	1.05
O=C1C(Cl)=C(Cl)C(=O)C(Cl)=C1Cl	0.976
COc1cc(OC)nc(NC(=O)[N-]S(=O)(=O)c2ncccc2OCC(F)(F)F)n1.[Na+]	1.02
Cc1cc(Cl)ccc1N=CN(C)C.Cl	0.982

SMILES	growth AUC
CCOCn1c(-c2ccc(Cl)cc2)c(C#N)c(Br)c1C(F)(F)F	0.943
CCOP(=S)(OCC)Oc1cnc2ccccc2n1	0.867
C#CCC1=C(C)C(OC(=O)C2C(C=C(C)C)C2(C)C)CC1=O (stereo not drawn)	0.932
CCOP(=S)(OCC)SCCS(=O)CC (stereo not drawn)	1.05
CO/N=C(/C(=O)OC)c1ccccc1CO/N=C(\C)c1cccc(C(F)(F)F)c1	0.994
CCSC(=O)N1CCCCCC1	0.966
COC(C)(C)CCCC(C)C/C=C/C(C)=C/C(=O)OC(C)C (stereo not drawn)	0.963
Clc1c(Cl)c(Cl)c(Cl)c(Cl)c1Cl	0.992
C[C@@H]1C[C@@H]([C@H](O)CC2CC(=O)NC(=O)C2)C(=O)[C@@H](C)C1	0.999
CCS(=O)(=O)Cc1ccccc1OC(=O)NC	0.995
CC1CNC(=S)N1 (stereo not drawn)	1
CCNc1nc(Cl)nc(NC(C)(C)C)n1	1
COP(=O)(OC)OC(Br)C(Cl)(Cl)Br (stereo not drawn)	0.962
O=C(NC(=O)c1ccccc1Cl)Nc1ccc(OC(F)(F)F)cc1	1.01
O=C(O)C(Cl)Cl	1.01
CCCOc1nn(C(=O)[N-]S(=O)(=O)c2ccccc2C(=O)OC)c(=O)n1C.[Na+]	0.972
Oc1ccc(Cl)cc1	0.987
C/C(=N\NC(=O)Nc1cc(F)cc(F)c1)c1ncccc1C(=O)[O-].[Na+]	0.946
CCCN(CCOc1c(Cl)cc(Cl)cc1Cl)C(=O)n1ccnc1	0.836

tested on: Bifidobacterium longum subsp. longum; assay: as above; details: 20 µM; 24 h
Outline: as §1

SMILES	growth AUC
BrCCBr	1.03
O=C(O)c1ccc(Cl)nc1	0.902
N#CCNC(=O)c1cnccc1C(F)(F)F	0.961
O=C1c2ccccc2C(=O)N1SC(Cl)(Cl)Cl	0.988
CCC(CC)Nc1c([N+](=O)[O-])cc(C)c(C)c1[N+](=O)[O-]	1
COc1ccc(/C(=C/C(=O)N2CCOCC2)c2ccc(Cl)cc2)cc1OC	1.04
CON(C)C(=O)Nc1ccc(Br)c(Cl)c1	0.946
COP(=S)(NC(C)C)Oc1ccc(C)cc1[N+](=O)[O-] (stereo not drawn)	1.04
CCCCc1c(C)nc(N(C)C)[nH]c1=O	0.998
CCCSP(=S)(OCC)Oc1ccc(Cl)cc1Cl (stereo not drawn)	1.07
O=S1(=O)OCC2C(CO1)C1(Cl)C(Cl)=C(Cl)C2(Cl)C1(Cl)Cl (stereo not drawn)	1.11
Oc1ccc(-c2ccccc2)cc1	0.899
CC(C)(C)c1ccc(CSc2cnn(C(C)(C)C)c(=O)c2Cl)cc1	0.97
CCOc1ccc(C(C)(C)COCc2cccc(Oc3ccccc3)c2)cc1	1.48
CNC(=O)Oc1cccc2c1OC(C)(C)C2=O	1.02
CCOC(=O)N(C)C(=O)CSP(=S)(OCC)OCC	0.991
Nc1c(Cl)cc([N+](=O)[O-])cc1Cl	1.07
O=C1C(Cl)=C(Cl)C(=O)C(Cl)=C1Cl	0.969
COc1cc(OC)nc(NC(=O)[N-]S(=O)(=O)c2ncccc2OCC(F)(F)F)n1.[Na+]	1.07
Cc1cc(Cl)ccc1N=CN(C)C.Cl	1.03

SMILES	growth AUC
CCOCn1c(-c2ccc(Cl)cc2)c(C#N)c(Br)c1C(F)(F)F	1.04
CCOP(=S)(OCC)Oc1cnc2ccccc2n1	0.987
C#CCC1=C(C)C(OC(=O)C2C(C=C(C)C)C2(C)C)CC1=O (stereo not drawn)	1.02
CCOP(=S)(OCC)SCCS(=O)CC (stereo not drawn)	1
CO/N=C(/C(=O)OC)c1ccccc1CO/N=C(\C)c1cccc(C(F)(F)F)c1	0.975
CCSC(=O)N1CCCCCC1	0.992
COC(C)(C)CCCC(C)C/C=C/C(C)=C/C(=O)OC(C)C (stereo not drawn)	0.987
Clc1c(Cl)c(Cl)c(Cl)c(Cl)c1Cl	0.981
C[C@@H]1C[C@@H]([C@H](O)CC2CC(=O)NC(=O)C2)C(=O)[C@@H](C)C1	1.02
CCS(=O)(=O)Cc1ccccc1OC(=O)NC	1.01
CC1CNC(=S)N1 (stereo not drawn)	1.01
CCNc1nc(Cl)nc(NC(C)(C)C)n1	1.01
COP(=O)(OC)OC(Br)C(Cl)(Cl)Br (stereo not drawn)	0.99
O=C(NC(=O)c1ccccc1Cl)Nc1ccc(OC(F)(F)F)cc1	0.986
O=C(O)C(Cl)Cl	1.01
CCCOc1nn(C(=O)[N-]S(=O)(=O)c2ccccc2C(=O)OC)c(=O)n1C.[Na+]	1.01
Oc1ccc(Cl)cc1	0.971
C/C(=N\NC(=O)Nc1cc(F)cc(F)c1)c1ncccc1C(=O)[O-].[Na+]	0.987
CCCN(CCOc1c(Cl)cc(Cl)cc1Cl)C(=O)n1ccnc1	0.89
